Unmarked numbers belong to inactive results.

Sequence of UniProt Q07954 (Q07954 whole entry): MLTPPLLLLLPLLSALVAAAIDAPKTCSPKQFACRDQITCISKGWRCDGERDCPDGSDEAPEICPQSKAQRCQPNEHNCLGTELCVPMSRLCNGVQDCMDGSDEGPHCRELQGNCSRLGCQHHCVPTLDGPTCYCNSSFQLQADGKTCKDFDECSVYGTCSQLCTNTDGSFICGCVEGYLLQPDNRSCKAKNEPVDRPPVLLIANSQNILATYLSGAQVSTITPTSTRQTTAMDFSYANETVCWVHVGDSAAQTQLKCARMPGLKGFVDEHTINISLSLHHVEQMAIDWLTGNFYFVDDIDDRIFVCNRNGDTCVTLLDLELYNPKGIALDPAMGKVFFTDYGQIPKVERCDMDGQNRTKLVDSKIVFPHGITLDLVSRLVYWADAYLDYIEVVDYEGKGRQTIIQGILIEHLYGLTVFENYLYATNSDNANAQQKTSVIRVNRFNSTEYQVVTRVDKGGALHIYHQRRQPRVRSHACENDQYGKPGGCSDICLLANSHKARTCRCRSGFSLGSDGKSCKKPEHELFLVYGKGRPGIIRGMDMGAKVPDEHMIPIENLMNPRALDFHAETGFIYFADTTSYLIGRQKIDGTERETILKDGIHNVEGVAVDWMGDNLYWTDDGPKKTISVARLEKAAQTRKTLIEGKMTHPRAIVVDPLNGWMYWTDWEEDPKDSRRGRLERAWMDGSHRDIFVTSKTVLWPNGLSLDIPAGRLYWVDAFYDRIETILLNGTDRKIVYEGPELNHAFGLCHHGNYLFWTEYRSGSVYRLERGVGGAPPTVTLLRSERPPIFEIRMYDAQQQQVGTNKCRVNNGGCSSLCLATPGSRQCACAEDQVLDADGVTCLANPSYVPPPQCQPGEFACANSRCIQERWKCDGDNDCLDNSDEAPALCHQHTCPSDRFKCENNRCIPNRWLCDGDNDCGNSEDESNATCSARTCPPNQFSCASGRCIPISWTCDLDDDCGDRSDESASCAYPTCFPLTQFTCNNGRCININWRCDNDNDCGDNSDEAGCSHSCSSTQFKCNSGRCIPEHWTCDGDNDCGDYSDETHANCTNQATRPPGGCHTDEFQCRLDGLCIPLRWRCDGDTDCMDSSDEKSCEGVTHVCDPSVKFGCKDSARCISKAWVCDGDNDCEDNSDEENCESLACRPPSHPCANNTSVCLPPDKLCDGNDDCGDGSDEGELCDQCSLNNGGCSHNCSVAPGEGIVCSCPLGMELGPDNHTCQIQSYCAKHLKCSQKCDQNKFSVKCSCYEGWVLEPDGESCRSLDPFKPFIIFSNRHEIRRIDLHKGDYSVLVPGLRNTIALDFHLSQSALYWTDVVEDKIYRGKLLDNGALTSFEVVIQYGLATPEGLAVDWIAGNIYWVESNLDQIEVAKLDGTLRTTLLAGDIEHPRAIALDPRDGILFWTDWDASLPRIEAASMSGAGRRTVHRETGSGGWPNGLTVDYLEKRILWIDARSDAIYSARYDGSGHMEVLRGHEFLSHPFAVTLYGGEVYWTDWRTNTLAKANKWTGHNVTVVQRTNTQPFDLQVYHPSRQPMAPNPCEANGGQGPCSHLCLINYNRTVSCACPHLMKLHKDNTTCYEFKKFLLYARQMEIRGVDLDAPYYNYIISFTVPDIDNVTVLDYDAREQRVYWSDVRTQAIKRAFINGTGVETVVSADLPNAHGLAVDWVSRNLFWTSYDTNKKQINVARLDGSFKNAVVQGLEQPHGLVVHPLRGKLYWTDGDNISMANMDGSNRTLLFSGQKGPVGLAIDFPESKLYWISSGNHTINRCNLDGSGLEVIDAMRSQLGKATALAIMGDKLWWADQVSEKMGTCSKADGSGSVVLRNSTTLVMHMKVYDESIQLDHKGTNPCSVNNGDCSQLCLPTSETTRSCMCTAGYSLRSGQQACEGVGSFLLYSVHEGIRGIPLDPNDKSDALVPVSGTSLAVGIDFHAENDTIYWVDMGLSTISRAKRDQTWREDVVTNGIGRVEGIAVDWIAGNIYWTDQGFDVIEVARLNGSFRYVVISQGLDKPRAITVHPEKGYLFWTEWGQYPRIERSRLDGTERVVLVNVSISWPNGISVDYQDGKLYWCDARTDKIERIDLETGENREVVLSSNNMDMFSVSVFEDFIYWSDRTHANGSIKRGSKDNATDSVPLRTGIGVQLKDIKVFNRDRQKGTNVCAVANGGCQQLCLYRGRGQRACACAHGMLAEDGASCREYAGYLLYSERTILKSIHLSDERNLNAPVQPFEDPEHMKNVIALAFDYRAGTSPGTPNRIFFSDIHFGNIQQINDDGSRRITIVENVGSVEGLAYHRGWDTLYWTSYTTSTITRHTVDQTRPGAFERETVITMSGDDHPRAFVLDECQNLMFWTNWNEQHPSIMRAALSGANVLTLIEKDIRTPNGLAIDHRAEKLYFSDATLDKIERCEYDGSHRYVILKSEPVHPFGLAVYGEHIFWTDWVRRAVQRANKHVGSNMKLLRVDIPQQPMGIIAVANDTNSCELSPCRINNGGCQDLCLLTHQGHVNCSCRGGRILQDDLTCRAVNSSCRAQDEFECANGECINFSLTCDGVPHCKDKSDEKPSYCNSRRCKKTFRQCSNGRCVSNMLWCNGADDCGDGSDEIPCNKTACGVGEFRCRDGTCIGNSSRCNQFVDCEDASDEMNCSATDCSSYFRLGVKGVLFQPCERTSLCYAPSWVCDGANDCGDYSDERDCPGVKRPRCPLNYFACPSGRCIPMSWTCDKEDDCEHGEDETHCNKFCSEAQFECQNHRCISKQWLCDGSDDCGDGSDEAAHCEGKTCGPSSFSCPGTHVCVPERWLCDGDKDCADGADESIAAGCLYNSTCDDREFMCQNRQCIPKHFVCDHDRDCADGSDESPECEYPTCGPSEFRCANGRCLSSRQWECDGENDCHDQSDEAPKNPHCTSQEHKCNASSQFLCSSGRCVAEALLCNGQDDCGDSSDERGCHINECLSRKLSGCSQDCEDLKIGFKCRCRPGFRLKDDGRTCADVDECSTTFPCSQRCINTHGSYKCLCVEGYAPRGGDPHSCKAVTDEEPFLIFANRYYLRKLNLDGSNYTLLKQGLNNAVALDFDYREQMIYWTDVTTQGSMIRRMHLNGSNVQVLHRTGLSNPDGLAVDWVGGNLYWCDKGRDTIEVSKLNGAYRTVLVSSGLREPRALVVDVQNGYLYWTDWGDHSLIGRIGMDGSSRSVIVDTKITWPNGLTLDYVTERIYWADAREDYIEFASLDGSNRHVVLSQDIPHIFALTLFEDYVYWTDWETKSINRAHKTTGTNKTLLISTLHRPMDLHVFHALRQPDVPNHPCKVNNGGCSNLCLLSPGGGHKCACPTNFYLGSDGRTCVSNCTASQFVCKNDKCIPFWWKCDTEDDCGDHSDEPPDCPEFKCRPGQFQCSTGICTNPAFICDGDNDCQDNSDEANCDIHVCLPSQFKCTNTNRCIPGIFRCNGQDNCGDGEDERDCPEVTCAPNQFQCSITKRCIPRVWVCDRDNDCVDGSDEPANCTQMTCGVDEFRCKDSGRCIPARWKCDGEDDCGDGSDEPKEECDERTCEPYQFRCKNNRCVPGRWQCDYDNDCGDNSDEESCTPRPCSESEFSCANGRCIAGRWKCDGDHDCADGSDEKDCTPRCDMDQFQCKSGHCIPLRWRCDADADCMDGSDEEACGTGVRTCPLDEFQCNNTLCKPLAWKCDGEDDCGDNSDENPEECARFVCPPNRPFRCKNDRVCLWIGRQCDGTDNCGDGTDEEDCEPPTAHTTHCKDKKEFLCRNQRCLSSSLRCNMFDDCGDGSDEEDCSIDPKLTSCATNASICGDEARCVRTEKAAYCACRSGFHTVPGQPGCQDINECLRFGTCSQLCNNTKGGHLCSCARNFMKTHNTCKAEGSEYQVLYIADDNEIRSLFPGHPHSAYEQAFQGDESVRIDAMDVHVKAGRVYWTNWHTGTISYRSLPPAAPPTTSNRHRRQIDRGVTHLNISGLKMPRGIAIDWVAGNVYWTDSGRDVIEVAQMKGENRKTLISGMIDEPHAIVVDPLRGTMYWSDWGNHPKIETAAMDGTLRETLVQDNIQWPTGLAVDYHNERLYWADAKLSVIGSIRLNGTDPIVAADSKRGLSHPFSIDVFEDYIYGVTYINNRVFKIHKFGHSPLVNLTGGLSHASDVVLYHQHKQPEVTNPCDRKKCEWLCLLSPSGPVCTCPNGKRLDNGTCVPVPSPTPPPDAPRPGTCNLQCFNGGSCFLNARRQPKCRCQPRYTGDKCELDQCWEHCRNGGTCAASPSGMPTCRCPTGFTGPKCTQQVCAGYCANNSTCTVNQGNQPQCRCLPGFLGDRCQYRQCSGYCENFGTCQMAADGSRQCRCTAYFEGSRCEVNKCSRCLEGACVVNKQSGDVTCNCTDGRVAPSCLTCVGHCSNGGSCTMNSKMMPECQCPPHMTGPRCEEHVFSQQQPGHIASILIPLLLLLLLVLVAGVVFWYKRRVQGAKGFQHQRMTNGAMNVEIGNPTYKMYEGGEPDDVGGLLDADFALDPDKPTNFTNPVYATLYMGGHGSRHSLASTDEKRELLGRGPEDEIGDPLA
Sequence of UniProt O75083 (O75083 whole entry): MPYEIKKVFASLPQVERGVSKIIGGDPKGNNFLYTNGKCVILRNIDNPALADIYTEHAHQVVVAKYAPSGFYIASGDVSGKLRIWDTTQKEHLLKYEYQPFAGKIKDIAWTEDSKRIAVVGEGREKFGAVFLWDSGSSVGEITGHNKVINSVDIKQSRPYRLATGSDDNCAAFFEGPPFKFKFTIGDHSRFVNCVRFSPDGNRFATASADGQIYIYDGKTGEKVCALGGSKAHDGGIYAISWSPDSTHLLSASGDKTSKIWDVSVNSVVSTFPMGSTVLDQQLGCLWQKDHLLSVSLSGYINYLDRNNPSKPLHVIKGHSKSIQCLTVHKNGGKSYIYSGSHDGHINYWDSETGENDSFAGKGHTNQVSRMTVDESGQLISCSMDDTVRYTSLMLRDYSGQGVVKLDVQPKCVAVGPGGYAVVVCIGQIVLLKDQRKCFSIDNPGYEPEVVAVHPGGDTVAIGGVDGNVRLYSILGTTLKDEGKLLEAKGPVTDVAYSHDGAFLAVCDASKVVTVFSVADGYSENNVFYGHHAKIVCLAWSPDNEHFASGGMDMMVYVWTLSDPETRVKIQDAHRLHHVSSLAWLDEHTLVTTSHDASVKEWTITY

Compound in the assay: C#CCNC(=O)CCSSCCC(=O)NCCc1ccc(C=O)c(C=O)c1
Description: lysine labeling ratio R10:1 (500 µM / 50 µM probe), SILAC-ABPP in living cells; higher = lower intrinsic lysine reactivity toward the probe, active = 2 or less. The following applies: HeLa; probe concentrations 500 vs 50 µM. In short, it runs like this:
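SILAC light and heavy living HeLa cells in PBS at room temperature were labelled with 50 µM or 500 µM of an alkyne-tagged, disulfide-linked lysine probe, with forward and reverse label swaps. Mixed lysates were clicked to biotin-azide, trypsin-digested, captured on neutravidin, DTT-released, alkylated and analysed by LC-MS/MS on a TIMS-TOF Pro. R is the filtered median high-probe/low-probe MS1 peptide ratio per lysine, then the median across forward and reverse replicates. Ratios are capped at 20.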
Take “EPHA2 (lysine site: K441) (UniProt P29317)”: the “lysine labeling ratio R10:1” value was 7.45.

Consider “LAMB1 (lysine site: K184) (UniProt P07942)”, for which the “lysine labeling ratio R10:1” value was 1.21 (active). The figure for “GNAI2 (lysine site: K313) (UniProt P04899)” is 1.06 (active); for “RTN4 (lysine site: K1066) (UniProt Q9NQC3)” it is 3.4; for “CALD1 (lysine site: K119) (UniProt Q05682)” it is 2.67. The figure for WDR1 (lysine site: K7) (UniProt O75083) is 0.76 (active); for UniProt P61513 (lysine site: K13) it is 1.64 (active). Next, “EEF2 (lysine site: K42) (UniProt P13639)”: 1.82 (active); “PTBP1 (lysine site: K137) (UniProt P26599)”: 3.2. Regarding “LAMC1 (lysine site: K1258) (UniProt P11047)”, the “lysine labeling ratio R10:1” value was 1.54 (active). In the case of “ITGAV (lysine site: K514) (UniProt P06756)”, the “lysine labeling ratio R10:1” value is 0.678 (active). The figure for CS (lysine site: K43) (UniProt O75390) is 4.66; for “ATAD3B (lysine site: K117) (UniProt Q5T9A4)” it is 1.26 (active); for “LRP1 (lysine site: K806) (UniProt Q07954)” it is 1.57 (active). Consider “PTPRF (lysine site: K906) (UniProt P10586)”, for which the “lysine labeling ratio R10:1” value is 4.94. Next, “RBMX (lysine site: K150) (UniProt P38159)”: 16.9. Regarding UniProt Q9UII2 (lysine site: K49), the “lysine labeling ratio R10:1” value is 3.39. The figure for “LRP1 (lysine site: K2653) (UniProt Q07954)” is 1.54 (active); for “SPTAN1 (lysine site: K1856) (UniProt Q13813)” it is 5.67; for “NRP1 (lysine site: K538) (UniProt O14786)” it is 2.73. As to “SDC4 (lysine site: K105) (UniProt P31431)”, the “lysine labeling ratio R10:1” value is 3.81. The figure for “KPNB1 (lysine site: K867) (UniProt Q14974)” is 1.36 (active). In the case of “LAMP1 (lysine site: K337) (UniProt P11279)”, the “lysine labeling ratio R10:1” value was 6.57. The figure for UniProt O95084 (lysine site: K189) is 2.74; for “PAICS (lysine site: K304) (UniProt P22234)” it is 4.39; for “RPL3 (lysine site: K356) (UniProt P39023)” it is 2.08. The figure for “GPI (lysine site: K366) (UniProt P06744)” is 2.81; for “PDIA3 (lysine site: K274) (UniProt P30101)” it is 3.59. The figure for “STS (lysine site: K368) (UniProt P08842)” is 1.48 (active); for “CD44 (lysine site: K158) (UniProt P16070)” it is 4.38; for “P30462 (lysine site: K267) (UniProt P01889)” it is 2.91. On to “PSMD2 (lysine site: K551) (UniProt Q13200)”, for which the “lysine labeling ratio R10:1” value was 2.34. For the target “RPS19 (lysine site: K122) (UniProt P39019)”, the “lysine labeling ratio R10:1” value was 4.72. As for “HNRNPM (lysine site: K69) (UniProt P52272)”, the “lysine labeling ratio R10:1” value is 3.38. Take “TGFBI (lysine site: K676) (UniProt Q15582)”: the “lysine labeling ratio R10:1” value is 3.4. The figure for “CACNA2D1 (lysine site: K1048) (UniProt P54289)” is 6.59; for UniProt Q6NZI2 (lysine site: K299) it is 4.52. As for “SERPINH1 (lysine site: K217) (UniProt P50454)”, the “lysine labeling ratio R10:1” value was 1.17 (active). Consider “ITGA6 (lysine site: K680) (UniProt P23229)”, for which the “lysine labeling ratio R10:1” value is 2.82.

“THRAP3 (lysine site: K519) (UniProt Q9Y2W1)”: the “lysine labeling ratio R10:1” value was 3.8.

For the origin of these results see the supplement of paper PMC11001985.
